# Screen size: about 3,300 compounds; fewer than 10 were called active.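 Rule for the calls: active = growth inhibition above 90% in viable cell count at a single dose; inactive = growth inhibition below 90%.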 The list is a sample of the results.
# Test: HT29 colon tumor cell growth inhibition, primary screen, imaging, high content imaging, 24 h, CellTiter-Glo (AID 770);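 for condensed nuclei: share of cells whose nuclear area falls below control median minus 1.5 SD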
# Conditions: HT29 cell number by imaging, at 10 µM, stronger effect = higher value; for condensed nuclei: measured here: percent cells with condensed nuclei
# [1] = measured here: ATP CellTiter-Glo viability
Structure (SMILES),growth inhibition,growth inhibition [1] [%],condensed nuclei [%]
CCOC(=O)C1=C(C)NC(SCC(=O)Nc2nc(C)cs2)=C(C#N)C1c1cccs1 (stereo not drawn),7.8% (inactive),22.8,5.36
CCCOc1ccc(Cc2nn[nH]n2)cc1,36.3% (inactive),4.03,4.59
COc1ccc(C2CC(=O)C(C=NCCN3CCOCC3)=C(O)C2)cc1 (stereo not drawn),30% (inactive),-14.6,0.91
CCOc1ccc2c(C)nc(NC3=NC(C)(C)C=C(C)N3)nc2c1,18.5% (inactive),16.6,3.47
Cc1cccc(C)c1NC(=O)CSCC(=O)c1ccc(O)c(O)c1,24.8% (inactive),-2.15,7.02
CC1(C)CC(N(Cc2ccco2)C(=O)Cc2ccccc2)CCO1 (stereo not drawn),12.6% (inactive),0.11,2.03
Cc1cccn2c(=O)c3cc(C(N)=S)c(=N)n(CCCOC(C)C)c3nc12,-47.5% (inactive),-18.1,3.48
CN(C)/C=C1\N=C(c2cccs2)OC1=O,21% (inactive),8.97,2.88
O=C1CC(C(=O)O)c2ccccc2N1 (stereo not drawn),10.3% (inactive),0.11,2.67
c1ccc2c(c1)NC(c1ccncc1)n1c-2nc2ccccc21 (stereo not drawn),16.4% (inactive),-9.59,3.13
c1ccc(N2CCN(c3nc(-c4ccccn4)nc4ccccc34)CC2)cc1,4.92% (inactive),-10.8,11.6
COC(=O)COn1c(SCC(=O)OC)nc2ccccc2c1=O,39.9% (inactive),-6.12,2.06
CCCCCC(=O)N1CC2(C)CN(C(=O)CCCCC)CC(C)(C1)C2=O,-27.8% (inactive),-0.56,1.67
COCc1[nH]nc2c1C(c1ccccc1OC)C(C#N)=C(N)O2 (stereo not drawn),34.7% (inactive),-0.21,3.93
COc1cc(-c2cc(C(F)(F)F)n3ncc(C(=O)O)c3n2)cc(OC)c1OC,-25.6% (inactive),-14.3,2.49
COc1ccc(/C(O)=C2/C(=O)C(=O)N(c3ncccn3)C2c2ccc(OC)c(OC)c2)cc1 (stereo not drawn),59.3% (inactive),10.6,4.07
COc1cc(C)nc(N(C)S(=O)(=O)c2ccccc2Cl)n1,7.98% (inactive),-1.53,3.59
CC(=O)N1CC=C2C(C#N)=C(N)C(C#N)(C#N)[C@H](c3ccoc3)[C@H]2C1,6.78% (inactive),-12.8,3.16
CCCCN(C(=O)CCC(=O)O)C1CC(=O)N(c2ccc(OCCC)cc2)C1=O (stereo not drawn),20.1% (inactive),7.14,1.69
CC1(C)Cc2c(sc3c2C2=NCCN2C=N3)CS1,8.06% (inactive),0.86,5.47
CN(C)CCCN1c2ccccc2Sc2ccc(C(F)(F)F)cc21,62.5% (inactive),40.5,4.92
CC1(C)Cc2c(C#N)c(OCC(=O)c3ccc(Cl)cc3)nc(-c3ccoc3)c2CO1,18.7% (inactive),21.9,4.85
FC(F)(F)c1cccc(N2CCc3cn[nH]c32)c1,21.1% (inactive),-4.43,4.2
CCCOc1ccc(/C(O)=C2/C(=O)C(=O)N(CCN(C)C)C2c2ccncc2)cc1 (stereo not drawn),-14% (inactive),-1.78,5.23
C/C(=N\O)C(=O)NCCCNCCCN(C)C,28.6% (inactive),10.3,4.53
COc1cccc(CNc2ncc(Br)cc2Br)c1O,28.4% (inactive),3.03,8.79

Structure (SMILES),growth inhibition,growth inhibition [1] [%],condensed nuclei [%]
CCN1C(=O)CC(N2CCN(c3ccc(OC)cc3)CC2)C1=O (stereo not drawn),-5.76% (inactive),-6.84,4.31
C=CCOc1ccc(C2/C(=C(\O)c3ccc(F)cc3)C(=O)C(=O)N2CCCN(C)C)cc1 (stereo not drawn),12.6% (inactive),-2.77,0.82
CCSc1nnc(NC(=O)C(CC)(C(F)(F)F)C(F)(F)F)s1,3.79% (inactive),-3.56,3.03
O=C(c1ccco1)N1CCN(CCOCCOc2cccc3ccccc23)CC1,-0.64% (inactive),-9.08,4.04
N#C/C(C(=O)NCc1ccco1)=C1/SC(Cc2ccc(F)cc2)C(=O)N1c1ccccc1 (stereo not drawn),16.5% (inactive),-3.7,7.66
Cc1cc(C)n(-c2ncnc3sc(C)c(C)c23)n1,-10.3% (inactive),2.85,1.35
C=C(C)CSC1=C(C#N)C(c2ccsc2)CC(=O)N1 (stereo not drawn),-9.27% (inactive),-4.29,1.96
COc1cccc2c1C(=O)c1c(O)c3c(c(O)c1C2=O)C[C@@](O)(C(C)=O)C[C@@H]3O[C@H]1C[C@H](N)[C@H](O)[C@H](C)O1,96.9% (active),33.6,8.82
CCN(CC)CCCn1c(C)cc2c(c1=O)C(c1ccccc1)C(C#N)=C(N)O2 (stereo not drawn),3.77% (inactive),-0.04,3.21
CC(C)c1ccc(O)c(N)c1,-26.1% (inactive),2.95,5.48
COc1ccc(OC)c(NC(=O)CSc2nnc(-c3ccco3)n2-c2ccc(C(=O)O)cc2)c1,5.68% (inactive),-8.2,4.63
CCOC(=O)CC1=NC(=O)CS1,7.12% (inactive),1.44,1.37
COc1ccc(OC)c(C2/C(=C(\O)c3ccc(OC)c(Cl)c3)C(=O)C(=O)N2CCN(C)C)c1 (stereo not drawn),-11.2% (inactive),-7.25,3.18
COCCOC(=O)C1=C(C)OC(N)=C(C#N)C1c1ccco1 (stereo not drawn),13.2% (inactive),1.7,3.33
O=S(=O)(/C=C/c1ccccc1)Nc1ccc2c(c1)OCO2,-3.8% (inactive),-13.4,3.87
OCCN1CCN(CCCN2c3ccccc3Sc3ccc(Cl)cc32)CC1,95.8% (active),77.7,11.7
Nc1nnnn1CC(=O)OCc1cccc(Br)c1,-17.1% (inactive),-5.1,1.92
CC1(C)Cc2c(c(-c3ccccc3Cl)[nH]c(=O)c2C#N)CO1,-42.2% (inactive),-17.5,1.85
CCOC(=O)/C=c1\s/c(=C(\C#N)C(=O)OCC)n(-c2ccccc2)c1=O,-8.81% (inactive),-10.2,2.51
CC(C)Cc1nc(N2CCN(C(=O)Cc3ccccc3)CC2)c(C#N)c2c1COC(C)(C)C2,-45.4% (inactive),-6.01,0.93
O=C(O)c1c[nH]c2ccc(S(=O)(=O)N3CCOCC3)cc12,-36.6% (inactive),-2.36,1.85
CN1C(=O)c2ccc(N(C)C)cc2C1=O,-24.1% (inactive),-7.32,1.05
O=C1OC(Nc2ccc(Br)cn2)c2ccccc21 (stereo not drawn),-21.1% (inactive),2.61,3.37
COC(=O)c1n[nH]c2ccccc12,52.2% (inactive),8.18,5
CC1(C)Cc2c(sc3c4nnnn4c4nnnn4c23)CO1,6.59% (inactive),-3.55,2.72
Cc1ccc(N2C(=O)CC(Cn3nc(C)cc3C)C2=O)cc1 (stereo not drawn),5.93% (inactive),-3.3,4

Structure (SMILES),growth inhibition,growth inhibition [1] [%],condensed nuclei [%]
Cc1cc(=O)oc(C)c1C(=O)Nc1cccc2nonc12,38% (inactive),7.72,3.32
CCCc1nc2n[nH]c(N)c2c2c1CCCC2,3.73% (inactive),6.01,3.31
O=C(NCCOCCOCCNC(=O)c1cccnc1)c1cccnc1,-50.5% (inactive),-16.6,2.66
Cn1c(SCC(=O)N2CCOCC2)nnc1-c1ccc(Cl)cc1Cl,30.4% (inactive),-11.5,2.99
CSC1=C(C#N)C(c2ccc(C)s2)CC(=O)N1 (stereo not drawn),22.7% (inactive),4.49,3.3
CN1C2C=C3C(C#N)=C(N)C(C#N)(C#N)[C@@H](c4cccs4)C3C1CC2 (stereo partly drawn),-11.2% (inactive),-11.8,3.15
COc1ccc(CNC(=O)[C@H](C)NC(=O)C2CCN(S(=O)(=O)c3ccc(C)cc3)CC2)cc1,-1% (inactive),-14.3,4.4
CCc1cc(=O)oc2cc(C)c(CN3CCCC3)c(O)c12,22.4% (inactive),0.04,4.19
CCOC(=O)CSc1nc(N)c(C#N)c(-c2ccc(OC)cc2)c1C#N,-7.67% (inactive),-12.5,3.97
Cc1nc(Nc2ncc3c(n2)CCCC3=O)nc2ccccc12,-21.1% (inactive),-26.2,3.04
CCOC(=O)NC(O)C(=O)c1cccs1 (stereo not drawn),-55.2% (inactive),-7.3,1.51
CC(C)Nc1nc(NC(C)C)nc(N(C)n2cnnc2)n1,-12.4% (inactive),-9.08,2.84
COc1ccc(OC)c(C2NC(=O)c3sc(=S)n(-c4ccccc4)c3N2)c1 (stereo not drawn),36.6% (inactive),16.9,4.81
COc1ccccc1NC(=O)c1c(C)cc(=O)oc1C,2.52% (inactive),-2.65,1.89
CCc1nc2sc3c(c2c(=O)o1)CCCC3,-25.2% (inactive),-2.13,2.35
CCOC(=O)c1ccc(-n2c(=O)[nH]c3ccccc3c2=O)cc1,-28.4% (inactive),-4.1,4.94
O=S(=O)(c1cccc2nsnc12)N1CCN(C/C=C/c2ccccc2)CC1,-27% (inactive),4.18,4.32
CN(C)CCCN(CCCNC(=O)/C=N/O)Cc1ccccc1,-11.9% (inactive),-9.76,2.84
Nc1nnc(CSCc2ccc(F)cc2)s1,-13.9% (inactive),-8.17,3.43
CN(C)CCCN1c2ccccc2Sc2ccc(Cl)cc21,37.5% (inactive),25.5,5.79
CCn1c(-c2ccco2)n[nH]c1=S,2.65% (inactive),-3.63,3.02
CN1CC(=O)Nc2ccc(F)cc2C1=O,2.67% (inactive),-9.28,13.9
COC(=O)C(NC(C)=O)(Nc1ccccc1)C(=O)OC,-24.8% (inactive),-9.05,3.37
CC(C)CSc1nc(N2CCOCC2)c2c(c1C#N)CC(C)(C)SC2,-12.2% (inactive),13.9,2.93

# — PubChem BioAssay AID770 (SRMLSC, 2007)
